From PubChem BioAssay (NCI)
The panel holds about 83,000 compounds, 20% with a hit somewhere; the sample as a whole holds those more often.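 Plates (96-well) were seeded with cells, treated with compound at one concentration, and incubated for 48 hours before percent growth was determined.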 Unmarked numbers belong to inactive results. Active and inactive are the calls of the source. The calls were made as follows: active = growth percent below 10; inactive = the rest.

Columns and labels:
Test in all cases: NCI-60 one-dose screen, 48 h (100 = growth as untreated, 0 = no growth, -100 = all killed)
Conditions in all cases: 10 µM unless noted
SR leukemia = test system: SR leukemia
RPMI-8226 leukemia = test system: RPMI-8226 leukemia
OVCAR-8 ovarian = test system: OVCAR-8 ovarian
OVCAR-5 ovarian = test system: OVCAR-5 ovarian
OVCAR-4 ovarian = test system: OVCAR-4 ovarian
SK-OV-3 ovarian = test system: SK-OV-3 ovarian
IGROV1 ovarian = test system: IGROV1 ovarian
OVCAR-3 ovarian = test system: OVCAR-3 ovarian
HS 578T breast = test system: HS 578T breast
NCI/ADR-RES ovarian = test system: NCI/ADR-RES ovarian
T-47D breast = test system: T-47D breast
BT-549 breast = test system: BT-549 breast
MDA-MB-435 melanoma = test system: MDA-MB-435 melanoma
SW-620 colon = test system: SW-620 colon
MCF7 breast = test system: MCF7 breast
HCT-116 colon = test system: HCT-116 colon
HCC-2998 colon = test system: HCC-2998 colon
KM12 colon = test system: KM12 colon

Row | Compound | growth (SR leukemia) | growth (RPMI-8226 leukemia) | growth (OVCAR-8 ovarian) | growth (OVCAR-5 ovarian) | growth (OVCAR-4 ovarian) | growth (SK-OV-3 ovarian) | growth (IGROV1 ovarian) | growth (OVCAR-3 ovarian) | growth (HS 578T breast) | growth (NCI/ADR-RES ovarian) | growth (T-47D breast) | growth (BT-549 breast) | growth (MDA-MB-435 melanoma) | growth (SW-620 colon) | growth (MCF7 breast) | growth (HCT-116 colon) | growth (HCC-2998 colon) | growth (KM12 colon)
1 | CC1CCc2c(C(=O)Nc3ncc(Cc4cccc([N+](=O)[O-])c4)s3)csc2C1 (stereo unspecified) | 26.7% | 33% | 26.4% | 34.7% | 39.3% | 21.6% | 30.7% | 1.09% (active) | 19.1% | 15.6% | 27.8% | 46.6% | -42% (active) | 23.3% | 17.1% | 19% | 41.2% | 18.2%
2 | O=C1/C(=C/c2ccc([N+](=O)[O-])cc2)COc2ccc(O)cc21 | 7.84% (active) | -16.4% (active) | 69.5% | 99% | 89.5% | 113% | 73.4% | 82.7% | 89.3% | 92.1% | 79.4% | 95% | 82.4% | -11.7% (active) | 5.28% (active) | -5.5% (active) | 98.5% | 48%
3 | COc1cccc(/C=C2\COc3ccc(O)c(O)c3C2=O)c1 | 12.6% | -7.52% (active) | 10.7% | -2.7% (active) | 26.9% | 86.2% | -31.1% (active) | -28.3% (active) | 20.4% | 2.6% (active) | -0.573% (active) | 15.6% | -3.44% (active) | 1.94% (active) | 17.6% | -7.55% (active) | 19.8% | -13.7% (active)
4 | Cc1c(-c2ccc(O)cc2)n(Cc2ccc(OCCN3CCCCCC3)cc2)c2ccc(O)cc12 | 1.53% (active) | 57.5% | 84.7% | 87.9% | 78.1% | 81.3% | 85.7% | 85.1% | 68.4% | 85.7% | 58.4% | 84% | 79.6% | 66.3% | 11.6% | 59.1% | 114% | 73.4%
5 | CC(C)COc1nc2c(c(=O)n(C)c(=O)n2C)n1C | 90.8% | 110% | -6.67% (active) | 112% | 97.7% | 90.7% | 109% | 106% | 100% | 99.8% | 88.6% | 103% | 104% | 102% | 86.4% | 107% | 102% | 99.5%
6 | COc1cc2c(cc1OCCCN1CCN(CCCOc3cc4c(cc3OC)C(=O)N3CCC[C@H]3C=N4)CC1)C=CC(C)(C)O2 | -58.3% (active) | -8.49% (active) | -56.7% (active) | -80.7% (active) | -71.2% (active) | -83.9% (active) | -89.1% (active) | -75.6% (active) | -77.9% (active) | 32.6% | -55.2% (active) | -100% (active) | -72.9% (active) | -100% (active) | -100% (active) | -96% (active) | -82.1% (active) | -82% (active)
7 | CC(C)=CCCC(C)c1ccc(C)c2c1OCN(CCCCCO)C2 (stereo unspecified) | 66.6% | 76.7% | 90.1% | 87.4% | 95.4% | 88.8% | 90.4% | 99.7% | 81.2% | 75.9% | 88.1% | 72.1% | 97.1% | 94.9% | 88.7% | 68.6% | 73.5% | 104%
8 | O=C(O)c1ccc(-n2cc(/C=N/Nc3ccccc3)c(-c3ccc(F)cc3F)n2)cc1 | 72% | 50% | 53.3% | 57.6% | 80.4% | 89.1% | 52.6% | 62.3% | 68.6% | 56.7% | 35.4% | 95.2% | 45.9% | 30.1% | 41.6% | 37.7% | 81.1% | 29.3%
9 | Cn1cc(-c2nonc2-c2cn(C)c3ccccc23)c2ccccc21 | 16% | 14.2% | 17.4% | 35.5% | 56.1% | 18.7% | 45.9% | 0.348% (active) | 30.7% | 17.4% | 33.4% | 31.1% | -34.3% (active) | 24.5% | 19.4% | 11.6% | 51.2% | 27.4%
10 | CCc1ccccc1-n1c(-c2ccc(OC)cc2)cc(-c2ccc(OC)cc2)c(C#N)c1=O | 98.4% | 105% | 41.7% | 92.7% | 85.9% | 54% | 85.5% | 82.2% | 17.9% | 72.4% | 90.6% | 101% | 104% | 93.9% | 93% | 51.1% | 97.1% | 92.5%
11 | N#CC1=C(N)Oc2c(c(=O)[nH]c3ccc(Cl)cc23)C12C(=O)c1ccccc1C2=O | 101% | 96.2% | 102% | 96.1% | 93.1% | 101% | 100% | 93.4% | 83.3% | 102% | 98.2% | 89% | 92.6% | 86.5% | 96.4% | 95.7% | 109% | 90.7%
12 | C=C(C)[C@@H]1CCC[C@]2(COS(=O)(=O)c3ccc(C)cc3)CC[C@]3(C)[C@@H](CC[C@@H]4[C@@]5(C)CCCNC(C)(C)[C@@H]5CC[C@]43C)[C@@H]12 | -46.1% (active) | -14.8% (active) | -77.6% (active) | 63.3% | -64.4% (active) | 98.7% | -87.1% (active) | -87.7% (active) | 61.4% | -3.42% (active) | 59.6% | 83.7% | -25.3% (active) | -69.4% (active) | -32.6% (active) | -82.8% (active) | -75.8% (active) | -25.2% (active)
13 | CCn1cc(C(=O)O)c(=O)c2cc(F)c(N3CCN(CC(=O)Nc4ccc(S(=O)(=O)Nc5nccc(C)n5)cc4)C(C)C3)c(F)c21 (stereo unspecified) | 103% | 109% | 105% | 98.5% | 104% | 113% | 99.7% | 113% | 99.6% | 107% | 98.9% | 132% | 103% | 96.6% | 96.7% | 104% | 115% | 100%
14 | Cn1cc(-c2csc(-c3c[nH]c4ccccc34)n2)c2cnccc21 | -7.21% (active) | -28% (active) | 18.2% | 75.4% | 14.3% | 85.3% | 47.3% | -59.8% (active) | 88.3% | 35.9% | -3.84% (active) | 78.7% | -72.5% (active) | -48% (active) | 16.7% | -59.7% (active) | 87% | 22.8%
15 | COc1ccc(C2=C(Nc3ccc(C(=O)Nc4ccccc4)cc3)C(=O)N(C)C2=O)cc1 | 66.6% | 82.1% | 91.5% | 100% | 97.4% | 74.9% | 97.7% | 109% | 110% | 87% | 68.8% | 115% | 106% | 106% | 102% | 107% | 98.5% | 91.6%
16 | COC(=O)c1nc(-c2ccc(C)cc2)oc1S(=O)(=O)c1cccc(OC)c1 | 0.69% (active) | 94.2% | 93% | 92.1% | 107% | 105% | 81.5% | 77.8% | 110% | 103% | 90% | 70.6% | 100% | 65.5% | 95.6% | 61.6% | 103% | 93.5%
17 | NC(=O)c1ccc(-c2c3ccccc3cc3c2ccc2ccccc23)cc1 | 15.9% | 49.7% | 77.4% | 74.7% | 80% | 69.5% | 42.6% | 3.85% (active) | -12.4% (active) | 16.6% | 60.4% | 29.1% | 0.545% (active) | 17.1% | 17.7% | 33.4% | 60% | 3.27% (active)
